In ChEMBL document CHEMBL3988442, “University of Dundee, Small-Polar-MMV Screening Library” (2021):
The campaign covered roughly 48,000 compounds. About 13,000 (27%) showed an effect of 50% or more. The list shows a part of the results.

tested on: Wolbachia pipientis; test: Anti-Wolbachia Cell-Based Screen; format: functional; parameters: scale not given: in the data most compounds retested in dose-response had high values; details: 5 µM

SMILES | Percent Effect [%]
CC(=O)c1sc2nc3c(c(C(F)(F)F)c2c1N)CN(C(C)=O)CC3 | -4.263
O=C(CCN1CCc2c(ncn2C2CC2)C1)NC1CCCC1 | 116.5
O=C(O)[C@@H]1CN(C(=O)CCc2ccccn2)C[C@H]1c1ccccc1 | 11.77
CNC(=O)c1cccc(C2CNCCN2C(=O)c2cccc(F)c2)c1.Cl (stereo not drawn) | 87.98
COc1cccc(CNC(=O)C(C)N2CC(n3nc(C)cc3C)C2)c1 (stereo not drawn) | -5.224
CCN(Cc1noc(C)n1)C(=O)CCn1c(C)cc2ccccc21 | -6.675
O=C(O)C(F)(F)F.O=C(c1ccccn1)N1CCC2(CCCN(c3nncs3)C2)C1 (stereo not drawn) | -19.65
CCCN(CCS(C)(=O)=O)C1CCc2ccccc2C1 (stereo not drawn) | 9.171
O=c1c2c(ncn1CCCO)nc1n2CCC1 | -24.45
CN(Cc1ccno1)C(=O)c1cccc(CC2CCNCC2)c1 | -13.23
Cc1nccn1-c1cccc(C2CCCN2S(=O)(=O)N(C)C)n1 (stereo not drawn) | 5.145
CCOc1ccc(NS(=O)(=O)c2cc(C)c(C(=O)O)s2)c(C)c1 | 5.769
Cc1ccccc1C(C(=O)N(C)CCc1cn[nH]c1)N(C)C (stereo not drawn) | 13.24
Cn1c2ncccc2c(=O)n1CC(=O)Nc1ccc(F)c(F)c1 | 107.1
CC(C)Sc1nnc(CCNC(=O)OC(C)(C)C)o1 | 12.98
CN(Cc1ccco1)C(=O)C1CSCN1C(=O)C1CCC1 (stereo not drawn) | 111.9
CC(=O)N1CCC(NC2(Cc3cc(CC(C)C)on3)COC2)CC1 | 8.31
CC(C)(C)C(=O)N1CCCC1c1nccnc1Cl (stereo not drawn) | 155.8
COC(=O)c1ccc(OC)c(CN2CCN(CC(C)C)C(=O)C2C)c1 (stereo not drawn) | 1.65
O=C(Nc1cnn(-c2ccccc2Cl)c1)N[C@@H]1C=C[C@H](CO)C1 | -14.17
Cc1cc(C)n(CC2CCCCN2CCCS(=O)(=O)N(C)C)n1 (stereo not drawn) | 4.04
COc1cc(CNC(=O)C2CC(=O)N(C(C)C)C2)ccn1 (stereo not drawn) | -0.8085
O=C(NCc1cccnc1N1CCCCC1)c1ccc2cc[nH]c2c1 | 88.22
OC(CN1CCN(CC(F)F)CC1)c1ccc(Br)cc1 (stereo not drawn) | 2.807
CCC(SC)C(=O)N1CCC(n2ccnn2)CC1 (stereo not drawn) | 9.459
CCc1sc(-c2nnc(CNC(C)Cn3cc(C)cn3)o2)cc1C (stereo not drawn) | -3.595

SMILES | Percent Effect [%]
CC(C)CN1CCn2c(COCc3cccnc3)nnc2C1.O=C(O)C(F)(F)F.O=C(O)C(F)(F)F | -7.115
CCOc1ccc(CC(=O)N2C[C@H](C3CC3)[C@@H](N)C2)cc1 | 13.07
Cn1cc(C(=O)N[C@@H]2CN(Cc3cccnc3)[C@@H]3CCCO[C@@H]32)cn1.O=C(O)C(F)(F)F.O=C(O)C(F)(F)F | -2.49
COc1ccc2c(c1)OC1(CCN(Cc3ccccc3C)CC1)CC2=O | 114.8
N#Cc1cccc(CN2CC[C@@H]3CO[C@@H](CN4CCCC4)[C@@H]3C2)c1.O=C(O)C(F)(F)F.O=C(O)C(F)(F)F | -0.4401
CC(=O)N1[C@H](Cn2cncn2)C[C@@H]2CN(Cc3ccncc3)CC[C@@H]21.O=C(O)C(F)(F)F.O=C(O)C(F)(F)F | -2.106
CSc1ccc(CN2CCC(CCC(=O)Nc3ccccc3)CC2)cc1 | 8.024
COc1ccc(C2CC(=O)Nc3c2nc2n3CCCC2)cc1O (stereo not drawn) | 0.05289
CC(C)c1nccn1CCCNC(=O)c1ccc(-c2cn[nH]c2)nc1 | -8.447
CCCNC(=O)c1cc(Br)cc(S(=O)(=O)N2CCOCC2)c1F | -12.55
Cc1cc(C)n(C2CCCN(C(=O)c3c[nH]c(=O)c(Cl)c3)C2)n1 (stereo not drawn) | -7.23
CCOCC(=O)N1CCn2cc(CN(C)Cc3ccco3)nc2C1 | -7.292
CCc1ocnc1C(=O)Nc1ccc2ccn(CCN(C)C)c2c1 | -13.13
CCc1nnc2n1CCN(Cc1csc(NC(C)=O)n1)C2 | 125.2
O=C(O)C(F)(F)F.O=C1CCC2(CCCN(Cc3ccccc3F)C2)N1CC1CC1 (stereo not drawn) | -58.45
O=C1[C@H]2CN(S(=O)(=O)C3CC3)C[C@H]2CN1CC1CC1 | 100.8
NCC1CN(c2nc(-c3ccccc3)nc3c2CCNCC3)CCO1 (stereo not drawn) | 2.56
Cc1nn(C)cc1-c1cc(C(=O)NCC(C)(C)c2ccc(F)cc2)n[nH]1 | 130.7
Fc1ccccc1-c1cccc(C2CCCN(C3CCOCC3)C2)n1 (stereo not drawn) | 71.52
Cc1cc(C)n(CC(C)CNC(=O)NCc2ccco2)n1 (stereo not drawn) | 7.726
COCCN(C)c1nc(-c2ccncc2)nc2c1CCN(C(C)=O)C2 | 5.956
CCC1CN(c2cnn(C)c(=O)c2Br)CCO1 (stereo not drawn) | 20.16
CCn1c2c(ccc1=O)CC(N)CC2 (stereo not drawn) | -10.57
Cc1ncsc1CN1C[C@@H]2COC[C@]2(COc2ccc(C#N)cn2)C1 | -4.86
CCc1nc2c(c(NCc3cc(-c4cccnc4)no3)n1)CCNCC2 | 11.03
O=C(c1cn(-c2cc(N3CCSCC3)ncn2)cn1)N1CCSCC1 | 23.31

SMILES | Percent Effect [%]
CN(C)C(=O)CCNC(=O)Nc1sc2ccccc2c1Cl | -12.49
CCCS(=O)(=O)N1CCO[C@H]2[C@@H](Oc3cccnc3)CC[C@@H]21.O=C(O)C(F)(F)F | 101.6
CC(C)OCCCNC(=O)N(C)C(C)c1ccc(-n2cncn2)cc1 (stereo not drawn) | -7.098
Cc1cnn(CC2CN(Cc3nnc(-c4ccccc4)o3)CCO2)c1 (stereo not drawn) | 113.1
CCc1cn[nH]c1C1CCCN(C(=O)c2noc(C)c2COC)C1 (stereo not drawn) | -6.588
Fc1ccc(NCc2ccncc2)c(OC(F)F)c1 | -6.491
COc1cccc(CNc2cc(CO)ccc2Cl)c1 | -79.64
CNC(=O)c1cn2cc(-c3ccc(F)cc3)n(CC=C(C)C)c(=O)c2n1 | 0.6659
CC(C)c1nc(C2CCCN(C(=O)CCn3cncn3)C2)no1 (stereo not drawn) | 109.8
CCn1c(C)cc(C(=O)N2CCCC(n3ccnc3C)C2)c1C (stereo not drawn) | 101.9
COc1c(C2CCCN2C(=O)c2cnccn2)c(C)nn1C (stereo not drawn) | 114.6
N#Cc1cccc(CN2C[C@@H](F)[C@@H](OCc3nc4cnccc4[nH]3)C2)c1 | -8.923
Cc1noc(C)c1CCNc1nccc(CCC(F)(F)F)n1 | 1.118
CN(C)C(=O)[C@@H]1CCO[C@@H]2CCN(CCc3ccccc3)C[C@@H]21.O=C(O)C(F)(F)F | 0.9995
CCCOc1ccc(CNc2cncc(-n3cccn3)n2)cc1 | 92.88
CN(Cc1ccncn1)C(=O)C1(Oc2ccc(Cl)cc2)CCNCC1 | -1.2
CC1CCN(S(=O)(=O)N2CCn3cccc3C2C)CC1 (stereo not drawn) | -8.051
CNc1nc2c(s1)C(=O)CN(C(=O)NCc1ccccc1)C2 | -1.017
COc1ccc(C(=O)C2CCCN(c3cc(N)ncn3)C2)c(C)c1 (stereo not drawn) | -12.01
O=C(CCc1ccc(-n2cnnn2)cc1)Nc1ccncc1 | 118.2
CC(C)(O)CCc1ccc(C(=O)NCC2CCCOC2)cc1 (stereo not drawn) | -16.45
COCCn1cncc1CN1CCCC(C(=O)Cc2ccccc2)C1 (stereo not drawn) | -2.141
CCc1ncncc1C(=O)NCCNS(=O)(=O)c1ccccc1 | 12.25
Cc1ccc(C(=O)N2CCN(CCc3cccs3)CC2)c(=O)[nH]1 | 4.078
CC1CN(C(=O)CN(Cc2ccccc2Cl)C2CCCC2)CCO1 (stereo not drawn) | 167.1
OC(CN1CCOCC1)CN1CCc2c(ncn2C2CC2)C1 (stereo not drawn) | 4.204

SMILES | Percent Effect [%]
CCN(CC)c1ncccc1CNCc1ccc(Cl)s1 | 99.51
CCOCCCC(=O)N1CCCC1c1nc(-c2ccccc2F)c[nH]1 (stereo not drawn) | -5.002
CCC(=O)N1CCN(S(=O)(=O)c2cccc(F)c2)[C@H]2CS(=O)(=O)C[C@H]21 | 7.69
Cc1cccc(CN2C[C@@H]3OCCN(CC(=O)N(C)C)[C@@H]3C2)c1.O=C(O)C(F)(F)F | 97.29
O=C1CC(c2ccsc2)c2c(n(C3CCOCC3)[nH]c2=O)N1 (stereo not drawn) | 5.675
O=C(Nc1ccccc1)C1CN(CC2CCOCC2)CC12CCOCC2.O=C(O)C(F)(F)F (stereo not drawn) | -3.242
COc1cc2c(nn1)CCN(Cc1noc(-c3ccccc3)n1)C2 | -2.709
CC(=O)N(C)CC(=O)Nc1cnc(-n2ccnc2C)nc1 | 9.823
Cc1cnn(CC2CCCN2C(=O)c2ccc(Cl)cc2F)c1 (stereo not drawn) | 130.9
CCS(=O)(=O)N1CCCC2(COCCN(c3nncs3)C2)C1 (stereo not drawn) | -5.345
Cc1csc([C@H]2C[C@@H]3CCN(C(=O)c4cnccn4)C[C@H]3O2)n1 | 7.08
CN(Cc1cccs1)C(=O)CN1CCCC1Cn1cncn1 (stereo not drawn) | 4.485
O=C(Cn1cnc2cc3c(cc21)OCCCO3)NC1CCCC1 | 88.37
Cc1cc(S(=O)(=O)N2CCOCC2C#N)ccc1F (stereo not drawn) | -3.602
O=C(c1coc(COc2cccc(F)c2)n1)N1CC[C@H](O)[C@@H](O)C1 | -11.67
O=C(c1ccccc1N1CCOCC1)N1CCCC1Cn1cccn1 (stereo not drawn) | -6.576
Cc1nc(NC(=O)NCCCN2CCC(C(N)=O)CC2)sc1C | 92.76
COCc1nc2ncc3c(=O)n(-c4cccc(OC)c4)ccc3n2n1 | 97.73
Cc1occc1C(=O)N1CCCN(Cc2nccn2C)CC1 | 92.51
Cc1cnn(C(C)C2CC2)c1NC(=O)c1ccc(Cn2cnnn2)cc1 (stereo not drawn) | 7.746
O=C(c1ccc2[nH]nnc2c1)N1CCCC(n2cccn2)C1 (stereo not drawn) | -7.495
CCOC(=O)[C@H]1[C@@H](O)C(=O)N(C)C12CCN(S(=O)(=O)CC)CC2 | 107.6
CN(c1ccccc1)S(=O)(=O)c1cc2c(c(C(=O)O)c1)OCCO2 | 4.597
Cn1c(Cn2cccn2)nnc1C1CCCN(c2ccncc2)C1 (stereo not drawn) | -11.32
CCCN(CC(F)F)C(=O)CCc1c(C)nc2cc(O)nn2c1C | 131.4
